High-throughput results: PubChem BioAssay, Broad Institute
C2C12 statin = suppressors of statin myotoxicity in C2C12 myotubes, primary screen, cell-based, single point, plate reader; C2C12 myotubes + simvastatin, ATP luminescence, 48 h; scaled: DMSO 0, geranylgeraniol control 100; rescue of ATP level, % at 7.49 µM; actives 0.78% (n = 330,000);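 active = mean ATP rescue above about 67%, or every replicate alone reaching that limit, limit read from the data, passing the limit was not always enough; inconclusive = no clear call, values can overlap the other calls; inactive = mean under the limit and some replicate under it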;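 note: myotubes were challenged with 10 µM simvastatin during compound exposure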
HIV Env fusion = inhibitors of HIV-1 Env-driven cell-cell fusion, primary screen, HeLa-JRFL effector, CEM21 target cells, luciferase | inhibition, % at 12.3 µM | actives 1.1% (n = 360,000);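 active = mean replicate inhibition score of at least 50 and every replicate individually at or above 50; inconclusive = only one of the two criteria met; inactive = mean below 50 and not all replicates reaching 50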;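 note: 0% = plate neutral controls and 100% = maraviroc near 300 nM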
GSIS activator = GLuc luminescence reporter in INS-1E cells, primary screen for activators of glucose-dependent secretion of insulin; INS-1E GLuc reporter insulin secretion, 2-3 h; AID 743287, 2014; activation, % at 16.6 µM; actives 0.61% (n = 370,000);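 active = lowest replicate activation of at least 40%, so every replicate reaches that level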;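 note: 0% = median of neutral control wells and 100% = median of IBMX positive control wells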
EWS-Fli block = EWS/Fli-driven NR0B1 reporter inhibitors, primary screen, A673 cells, NR0B1 luciferase, luminescence, MLPCN library; viability-normalised; inhibition, % at 12.6 µM; actives 0.67% (n = 350,000); AID 651661, 2012;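 active = mean inhibition of at least 50% after viability correction, with every replicate also passing that limit; inconclusive = mean reaches 50% but only one of two replicates passes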;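 note: firefly luciferase signal divided by Alamar Blue viability fluorescence both relative to DMSO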
miR-122 sensor = miR-122 Renilla sensor signal increase in Huh7, primary screen, miR-122 inhibitor project, cell-based, single point, plate reader | Huh7 miR-122 Renilla luciferase sensor, 48 h; neutral wells = 0, positive control = 100 | activation (reporter increase), % at 12.5 µM | actives 0.3% (n = 340,000);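 active = mean replicate activation score at least 90 and every replicate individually at or above 90; inconclusive = only one of the two criteria met; inactive = neither criterion met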;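 note: higher luciferase means less miR-122 activity so hits act as miR-122 inhibitors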
PAX8 reporter = inhibitors of PAX8-driven TPO luciferase reporter, primary screen, RMG-I cells, single concentration. SteadyGlo, 24 h. inhibition, % at 12.6 µM. actives 1.2% (n = 360,000);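 active = mean replicate inhibition at least 60% with every replicate also reaching 60%; inconclusive = only one of the two criteria is met; inactive = mean below 60% and not all replicates reaching 60%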;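 note: luciferase light reporting Pax8 driven TPO promoter activity; plate controls were median of neutral control wells for no effect and mitoxantrone controls for full effect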
An asterisk follows results filed as active; ? = inconclusive; . = no result shown; [ ] = another dose, or the depositor's remark. An excerpt weighted towards active compounds, which were near 3.1% of everything screened.

SMILES	C2C12 statin	HIV Env fusion	GSIS activator	EWS-Fli block	miR-122 sensor	PAX8 reporter
C[C@@H]1CN([C@H](C)CO)S(=O)(=O)c2ccc(/C=C/c3ccccc3)cc2O[C@H]1CN(C)C(=O)C1CC1	-28	24[16.7 µM]	13	12	18[16.7 µM]	.
c1ccc(CNCCCNCCCCNCCCNCc2ccccc2)cc1	1	-10	1	5	9	86*
O=[N+]([O-])c1cc(S(=O)(=O)N2CCCC2)ccc1N/N=C/c1ccncc1	.	15	2	.	-2	-51
CCc1n[nH]c(=S)n1/N=C/C(C)=C\c1ccccc1	11	56*	8	23	.	-9
C[C@@H]1CCCCO[C@@H](CN(C)S(=O)(=O)c2ccc(F)cc2)[C@@H](C)CN([C@H](C)CO)C(=O)c2cc(NC(=O)CCC(F)(F)F)ccc2O1	.	-8[16.7 µM]	14	1	3[16.7 µM]	-5
O=C(Nc1ccccc1)NC1(C(=O)NCCCN2CCOCC2)CCCCC1	102*	-36	.	.	-5	4
CN(O)/C=c1/ccc2c(n1)C(=O)C=CC=2	93*	.	.	.	-5	.
CCC(=O)N(C)C[C@@H]1Oc2ncc(-c3ccccc3F)cc2C(=O)N([C@H](C)CO)C[C@@H]1C	-11	-10[16.7 µM]	19	-13	27[16.7 µM]	.
N#CC(C#N)=C1C=CC=CN1/C(=C\c1ccco1)C(=O)c1ccc(-c2ccccc2)cc1	.	-188	-32	.	.	92*
CCOC(=O)N1CCN(c2c(NCc3ccc(F)cc3)c(=O)c2=O)CC1	.	-166	2	57*	.	25
CCCCOc1ccccc1C1CC(=O)NC2=C1C(=O)CCC2 (configuration not stated)	.	.	.	.	109*	.
CO[C@@H]1CN(C)C(=O)c2ccc(NC(=O)C3CC3)cc2OC[C@@H](C)N(Cc2cccc(F)c2)C[C@H]1C	.	.	-34	.	.	7
CC(=O)N1[C@@H]2c3ccc(-c4ccccc4F)c(=O)n3C[C@@H]2[C@@H](CO)[C@@H]1C(=O)NCC1CC1	1	.	7	-6	4[16.7 µM]	-1
COc1ccc(CCC(C)NC(=O)CCc2ccccc2)c(OC)c1 (configuration not stated)	4	3	-21	-1	1	-49
C[C@H](CO)N1C[C@H](C)[C@H](CN(C)C(=O)C2CCC2)Oc2ncc(C#Cc3ccccc3F)cc2C1=O	-22	-15[16.7 µM]	-20	-12	35[16.7 µM]	-6
CCOc1ccc(OCCCC(=O)Nc2cc(S(=O)(=O)N3CCOCC3)ccc2N2CCOCC2)cc1	-28	.	-23	1	-5	9
CCn1c(=NC(=O)CS(=O)(=O)c2ccccc2)sc2cccc(OC)c21	0	57*	-40	12	.	-20
C[C@H](CO)N1C[C@H](C)[C@H](CN(C)C(=O)[C@H](C)c2ccccc2)OCc2ccccc2-c2ccccc2C1=O	-7	8[16.7 µM]	4	-15	.	-5
CC(C)NC(=O)N[C@H]1C=C[C@@H](CC(=O)NC2Cc3ccccc3C2)O[C@@H]1CO	-10	.	4	.	.	.
C[C@H]1CCCCO[C@H](CN(C)Cc2ccc3c(c2)OCO3)[C@@H](C)CN([C@@H](C)CO)C(=O)c2cc(NC(=O)Nc3ccc4c(c3)OCO4)ccc2O1	.	21[16.7 µM]	-36	14	7[16.7 µM]	4
CC(=O)Nc1ccc(Nc2nc(-c3ccccc3)nc3ccccc23)cc1	.	16	-1	3	.	19
OCCCNc1nc(-c2ccc(Cl)cc2)nc2ccccc12	-22	33	58*	-1	.	0
C[C@H](CO)N1C[C@H](C)[C@H](CN(C)C(=O)Nc2ccc(C(F)(F)F)cc2)Oc2ncc(-c3ccc(C#N)cc3)cc2C1=O	-7	.	-14	-8	-17[16.7 µM]	-9
CCC(=O)N1[C@H](CO)[C@H]2c3ccccc3N(C(=O)Nc3cccc(Cl)c3)C[C@H]21	-3	.	-9	-3	-17[16.7 µM]	-1
CC(=O)Nc1cc(S(=O)(=O)Nc2cccc(C)c2)c(C)cc1C	11	.	.	.	144*	.
SMILES	C2C12 statin	HIV Env fusion	GSIS activator	EWS-Fli block	miR-122 sensor	PAX8 reporter
COc1cccc2sc3ccc(C#CC4(O)CCCCC4)cc3c(=O)c12	0	-258	-18	-167	7	-186
OC(CNCCc1ccc(C(F)(F)F)cc1)COc1cccc2ccccc12 (configuration not stated)	-4	14	506*	.	-6	50
CN(C)c1nc(OCCOC(=O)Nc2ccc(Cl)cc2Cl)nc(N(C)C)n1	.	.	-8	5	8	.
O=C(c1ccc2c(c1)OCO2)N1C[C@H]2[C@@H](c3ccccc31)[C@@H](CO)N2Cc1ccccc1Cl	36	.	-21	4	-12[16.7 µM]	14
Fc1ccc(C(c2nnnn2CCc2ccccc2)N2CCCc3ccccc32)cc1 (configuration not stated)	3	90*	.	.	49	29
CN(C)CCCN(C(=O)c1ccc(Cl)s1)c1nc2cc3c(cc2s1)OCO3	-2	-5	-30	57*	6	-3
COc1ccc(NC(=O)Nc2ccc3c(c2)C(=O)N([C@@H](C)CO)C[C@@H](C)[C@@H](CN(C)CC2CCCCC2)OCCCC[C@@H](C)O3)cc1	-353	11[16.7 µM]	-8	24	-20[16.7 µM]	77*
CCNc1ccc(C(=O)OCC)cc1NC(=O)c1cc(S(=O)(=O)N2CCOCC2)ccc1C	16	62*	.	.	3	.
COc1ccc(N2C(=O)CSC23CCCCC3)cc1	-36	-324	.	.	-4	12
CC(=O)N(C1CC(C)C(C#N)(C#N)C1(C#N)C#N)N(C)C (configuration not stated)	.	-23	167*	36	.	75*
O=C(COC(=O)c1cc(S(=O)(=O)N2CCOCC2)ccc1O)NCc1ccc2c(c1)OCO2	22	82*	7	0	.	-3
COc1ccc(NC(=O)Nc2ccc3c(c2)C(=O)N([C@H](C)CO)C[C@@H](C)[C@H](CN(C)S(C)(=O)=O)OCCCC[C@H](C)O3)cc1	.	-9[16.7 µM]	-13	-13	1[16.7 µM]	-22
Cc1cccc(S(=O)(=O)N2C[C@@H](O)COC[C@@H]3O[C@@H](CC(=O)Nc4ccc(-c5ccccc5)cc4)CC[C@H]32)c1	-62	14[16.7 µM]	-23	4	-6[16.7 µM]	84*
